For 40 molecules, growth results are on record in PubChem BioAssay (NCI).

The panel holds about 83,000 compounds, 20% with a hit somewhere; the sample as a whole holds those more often.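 Plates (96-well) were seeded with cells, treated with compound at one concentration, and incubated for 48 hours before percent growth was determined.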 Calls of active or inactive are those of the source.

The test has as its system OVCAR-4 ovarian. Description: NCI-60 one-dose screen, 48 h (100 = growth as untreated, 0 = no growth, -100 = all killed). To be noted: 10 µM unless noted. On the procedure:
Growth inhibition of the OVCAR-4 human tumor cell line is measured as a screen for anti-cancer activity. Cells are grown in 96 well plates and exposed to the test compound for 48 hours. Compounds are tested at a single concentration, which is 10^-5 M for most compounds. The reported endpoint is percent growth (GI% or GIPRCNT), where numbers from 0 - 100% represent growth inhibition, and numbers from -100% - 0 represent cell death. For example, a value of 40 represents 60% growth inhibition. A value of 0 means no net growth occurred over the course of the experiment. A value of -40 indicates 40% of cells at the beginning of the experiment died by the end of the experiment. A value of -100 means all cells are dead at the end of the experiment.
NCI-60 Human Tumor Cell Lines Screen was performed using the standard one-dose NCI protocol, which is described in more detail at https://dtp.cancer.gov/discovery_development/nci-60/default.htm.
Compounds with GIPRCNT values below 10 were considered active. Activity score was based on GIPRCNT using the following formula: […]
Score is 0 for GIPRCNT values of 100 or above, 50 for GIPRCNT values of 0, and 100 for GIPRCNT values of -100.
For `COc1cc2nc(N3CCCC3)nc(NCCc3ccccc3)c2cc1OC`, the growth is -2.44% (active).

For the molecule `Cc1cc2c3ccccc3ccc2[n+]2ccccc12`, the growth was 31.6% (inactive).

Turning to `Cn1c(NCCc2ccc(O)c(O)c2)nc2c1c(=O)n(Cc1ccc(Cl)c(Cl)c1)c(=O)n2C`, the growth was 52.8% (inactive).

Regarding `CCOc1cc2ncc(C#N)c(Nc3ccc(OCc4cccc(F)c4)c(Cl)c3)c2cc1NC(=O)CC1CCSS1` (stereo not given), the growth is -33.3% (active).

`O=C1/C(=C/c2ccccc2O)N=C2SCCCN12`: the growth is 82.9% (inactive).

For `O=c1ccccc(-c2ccc(Br)cc2)c1O`, the growth was 30% (inactive).

For the molecule `CCCCn1c(-c2ccc(C(=O)O/N=C(\N)c3ccc4ccccc4c3)cc2)nc(-c2ccccc2)c1-c1ccccc1`, the growth was 55.5% (inactive).

As for `CC1=C[C@H]2c3c(c(O)c(O)c4oc(-c5ccccc5)cc(=O)c34)[C@H](c3cc(O)c(O)c4oc(-c5ccccc5)cc(=O)c34)[C@H]2C(C)(C)C1`, the growth was 10.4% (inactive).

Consider `Cc1cc(N2CCN(c3ccnc4cc(Cl)ccc34)CC2)nc(N2CCOCC2)n1`, for which the growth is 77.8% (inactive).

As to `O=C1c2cccc3cccc(c23)C(=O)N1CCCCN1CCN(CCCCOc2ccc(-c3nc4ccc(N5CCOCC5)cc4[nH]3)cc2)CC1`, the growth was 79.4% (inactive).

`COc1ccc(-c2cc(-c3ccc(Nc4ccnc5cc(Cl)ccc45)cc3)nc(N3CCOCC3)n2)cc1`: the growth is -52.1% (active).

Regarding `COc1ccc(/C=C/c2nc3ccccc3nc2/C=C/c2ccc(OC)cc2)cc1`, the growth was 88.7% (inactive).

For the molecule `C#CC(F)(F)[C@]1(O)CC[C@H]2[C@@H]3CCC4=CC(=O)CCC4=C3[C@@H](c3ccc(C4CC4)cc3)C[C@@]21C`, the growth was 10.9% (inactive).

With `Nc1ccc(-c2cc3c(Nc4ccc(Oc5cccc(C(F)(F)F)c5)c(Cl)c4)ncnc3s2)cc1`, the growth is 77.8% (inactive).

Turning to `CC1=C(O)C(=O)C(C(C#N)(C#N)C(C#N)C#N)C1` (stereo not given), the growth was 107% (inactive).

In the case of `COc1ccc(/C=C(\C#N)C(=O)Nc2cccc(Nc3nc(SC)nc(-c4cccc([N+](=O)[O-])c4)c3C#N)c2)cc1OC`, the growth is 91.1% (inactive).

For the molecule `O=C1c2cc3c(cc2-c2c1c1ccc(F)cc1c(=O)n2C[C@H](O)[C@H](O)[C@H](O)CO)OCO3`, the growth is 5.07% (active).

For `CCCN1CCN(c2ccc3nc(-c4ccc5nc(-c6ccc(OCC)cc6)[nH]c5c4)[nH]c3c2)CC1`, the growth was -34.6% (active).

With `FC(F)(F)c1[nH]ncc1-c1nc2ccc3n[nH]c(C#Cc4cccnc4)c3c2c2c1CCCC2`, the growth is 80.5% (inactive).

On to `O=C1/C(=C/C(Cl)=C/c2ccccc2)SC(=S)N1CCc1ccc(O)cc1`, for which the growth is 30.7% (inactive).

Consider `FC(F)(F)Oc1ccc2nc3nc4ccc[nH]c4cc3c2c1`, for which the growth was 31.5% (inactive).

Turning to `N#Cc1c(N)n(CCNC(=O)c2ccccc2)c2nc3ccccc3nc12`, the growth is 114% (inactive).

Turning to `CC[N+](CC)=c1sc2c(s1)C(c1ccc(Cl)cc1)Oc1ccc(Cl)cc1-2` (stereo not given), the growth was 9.29% (active).

As for `Clc1ccc2c(NCCCNc3nc(-n4ccnc4)nc4ccccc34)ccnc2c1`, the growth was 75% (inactive).

For the molecule `COc1cc2c(cc1-c1c(C)noc1C)ncc1nc(C3CCCCC3)n([C@H](C)COC(F)F)c12`, the growth was 44.8% (inactive).

`FC(F)(F)c1nc2c(NCc3ccc(-c4ccccc4)cc3)cccc2[nH]1`: the growth is 88.9% (inactive).

`O=c1ccccc(-c2ccc(-c3ccco3)cc2)c1O`: the growth is 23.7% (inactive).

As for `Oc1cccc2ccc(N/N=C/c3cc(CN4CCOCC4)c(O)c4ncccc34)nc12`, the growth was 14.2% (inactive).

`Cc1nc(Nc2ccc(F)c(Cl)c2)sc1C(=O)O`: the growth was 21.7% (inactive).

As to `O=C(N/N=C/c1c[nH]c2ccccc12)c1cc(-c2ccccc2)on1`, the growth was 85.6% (inactive).

As for `Cc1ccc2c(C(C[N+](=O)[O-])c3ccccc3)c(-c3ccccc3)[nH]c2c1` (stereo not given), the growth is 59.8% [9.5 µM] (inactive).

As for `CSc1nc(-c2cccc(NC(=O)CCl)c2)c(C#N)c(=O)n1C`, the growth is 12.5% (inactive).

For the molecule `COc1cc(-c2nn(-c3ccc(C)cc3)cc2C(=O)O)ccc1O`, the growth was 109% (inactive).

In the case of `Cc1ccc(OC(=O)c2ccc(Cl)cc2)cc1`, the growth is 79.8% (inactive).

With `COc1cc(-c2nc(C(=O)NCC(=O)NO)nn2-c2ccc(Cl)cc2)cc(OC)c1OC`, the growth is 105% (inactive).

Turning to `O=C1/C(=C/c2cn(-c3ccccc3)nc2-c2ccccc2)SC(=S)N1CCc1ccccc1`, the growth was 103% (inactive).

For the molecule `Cc1ccc2c(C(C[N+](=O)[O-])c3ccco3)c(-c3ccccc3)[nH]c2c1` (stereo not given), the growth was 64.2% (inactive).

As to `Cc1c(/C=C/[N+](=O)[O-])ccc2c1[nH]c1ccccc12`, the growth was 116% (inactive).

Consider `Nc1nc2ncc(CCNc3ccc(C(=O)O)cc3)nc2c(=O)[nH]1`, for which the growth was 127% (inactive).

Turning to `COc1ccc2c(c1)C(=O)/C(=C/c1ccccn1)CC2`, the growth is 83.8% (inactive).
